Tau ThT inhib = inhibitors of human tau fibril formation, thioflavin T binding; AID 1460; recombinant tau K18 P301L, heparin-induced fibrillization, ThT fluorescence; 270,000 tested, 2.1% active; Potency, µM (doses to about 57.4 µM), without a hit: top-dose activity, negative = inhibition, most hits filed as inhibitors; further: potency means the concentration at half of the fitted maximal effect; nearly all actives have a fitted effect of over 55% in size
Target sequence (P10636 561-689 P618L limits assumed): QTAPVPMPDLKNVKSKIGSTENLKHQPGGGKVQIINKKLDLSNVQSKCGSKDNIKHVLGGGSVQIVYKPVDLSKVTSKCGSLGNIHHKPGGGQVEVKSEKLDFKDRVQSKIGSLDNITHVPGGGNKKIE
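Recombinant human tau K18 fragment […] carrying P301L, 15 uM unlabeled plus 0.24 uM Alexa 594-labeled, was fibrillized with 20 uM heparin in 100 mM sodium acetate pH 7 for 6 hr at 37 C; 30 uM ThT fluorescence read after 1 hr.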
Tau fluor counter = counter-screen for tau fibril formation inhibitors. 280,000 tested, 0.93% active. Potency, µM (titrated, usually from 57.7 µM), for the others: at the highest dose activity change, negative = decrease. tau K18 P301L Alexa594 fluorescence, heparin fibrillization; further: potency means the concentration at half of the fitted maximal effect; nearly all actives have a fitted effect of over 55% in size
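Human tau K18 P301L (15 uM unlabeled, 0.24 uM Alexa 594-labeled) in 100 mM sodium acetate pH 7 with 20 uM heparin, 6 hr at 37 C. ThT 30 uM added, 1 hr ambient; Alexa 594 FP and total fluorescence read at 555/632 nm.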
Tau fibril FP = inhibitors of human tau fibril formation. AID 1468. K18 P301L tau heparin fibrillization, Alexa594 FP, 6 h. 280,000 tested, 0.39% active. Potency, µM (highest dose often 57.7 µM), inactives show top-dose activity, negative = inhibition, hits mostly inhibitors. P10636; further: potency means the concentration at half of the fitted maximal effect; nearly all actives have a fitted effect of over 55% in size
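Heparin (20 uM) drove fibril formation of recombinant tau K18 P301L, 15 uM unlabeled with 0.24 uM Alexa 594 label, for 6 hr at 37 C in 100 mM sodium acetate pH 7. Fluorescence polarization (555/632 nm) read 1 hr after 30 uM ThT.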
G9a inh = inhibitors of human histone lysine methyltransferase G9a. Q96KQ7. 350,000 tested, 8.8% active. Potency, µM (doses to about 102 µM), inactives show at the top dose activity, negative = inhibition, usual class: inhibitors. G9a H3K9 monomethylation, AlphaScreen, 2 h. AID 504332; further: potency means the concentration at half of the fitted maximal effect; nearly all actives have a fitted effect of over 75% in size
Target sequence (Q96KQ7 913-1193 limits assumed): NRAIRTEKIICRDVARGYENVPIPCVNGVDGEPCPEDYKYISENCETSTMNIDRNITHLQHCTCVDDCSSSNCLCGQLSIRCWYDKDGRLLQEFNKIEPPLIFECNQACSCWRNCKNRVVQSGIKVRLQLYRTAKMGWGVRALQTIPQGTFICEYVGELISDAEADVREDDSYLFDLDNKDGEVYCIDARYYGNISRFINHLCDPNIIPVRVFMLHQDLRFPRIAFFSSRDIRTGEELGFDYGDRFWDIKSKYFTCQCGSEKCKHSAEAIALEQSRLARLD
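Methyltransferase reactions run at room temperature for 2 h (20 nM enzyme, 500 nM biotin-H3K9 peptide, 20 uM SAM) after a 15 min compound preincubation; product detected by AlphaScreen beads and anti-H3K9me1 antibody.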
Sfp PPTase inh = Sfp phosphopantetheinyl transferase inhibition; Q9F4F7; Biochemical Sfp PPTase activity, qHTS; Potency, µM, inactives show largest response in the series, negative = inhibition, usual class: inhibitors; 310,000 tested, 3.5% active; AID 1490;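 further: the enzyme is Sfp with the accession as filed and its product quenches rhodamine fluorescence; potency means the concentration at half of the fitted maximal effect; 0% = enzyme reaction without inhibitor and -100% = no enzyme wells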
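Fluorescence-quenching assay: 15 nM Sfp-PPTase preincubated 15 min at room temperature with compound, then 5 uM rhodamine-CoA and 12.5 uM BHQ-2-labelled YbbR peptide added. Fluorescence (ex 525/em 598 nm) read at start and after 30 min; difference gives rate.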
FBPA coupling cs = coupling enzyme interference in Giardia aldolase counter-screen. coupling enzyme system counterscreen, AmpLite Red fluorescence. AID 2472. activity change, negative = inhibition, % at 58.2 µM, hits read low. 290,000 tested, 0.67% active; in the data active means activity change below about -30%
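Compounds tested against the coupling enzymes alone at 57.5 uM final; readout was AmpLite Red fluorescence (525/598 nm) after 20 min at RT.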
The depositor's hits bear a star; u = inconclusive; x = not tested or not shown; [ ] = remark or other dose. Sampled rows, rich in hits. Any-hit rate of the full collection: about 11%. Unless noted, the call rests on the fitted dose curve; in most records, active means well fitted curve in the direction sought with a large enough effect; inconclusive means small, poorly fitted or top-dose-only effect, or another doubt; inactive means no such curve, though single readings can be large; an effect the other way counts as inactive or inconclusive. Unless noted, on the % scale 0 is the no-effect control and ±100 the full control effect.

SMILES	Tau ThT inhib	Tau fluor counter	Tau fibril FP	G9a inh	Sfp PPTase inh	FBPA coupling cs
NC(=O)C(=CNc1nc(-c2ccc(Cl)c(Cl)c2)cs1)C(N)=O	15.8µM*	15.8µM*[quencher]	-9.0%	x	22.4µM*	-18.2
COCCn1c(-c2ccc(F)cc2)nc2cccnc21	x	x	x	11.4%	13.3%	0.4
COc1ccccc1-c1nccc(NCc2cccs2)n1	x	x	x	-1.0%[0.501 µM]	79.4µM*	-0.4
Cc1c(Cl)c(-c2n[nH]c(=S)n2Cc2ccco2)nn1C	-6.5%	-9.8%	0.9%	7.94µM*	-9.3%	-0.7
CCc1ccc(NC2CC(=O)N(CCc3ccc(OC)c(OC)c3)C2=O)cc1 (centres undefined)	-10.0%	-6.5%	10.7%	50.1µM*	1.5%	-1.2
O=C(COCc1cc(-c2cccs2)on1)Nc1ccc(OC(F)(F)F)cc1	5.5%	-15.4%	-9.3%	13.6%[59 µM]	x	x
O=C1C2CC=C(Cl)CC2C(=O)N1CCCCCCN1C(=O)C2CC=C(Cl)CC2C1=O (centres undefined)	-13.7%	-10.4%	2.6%	11.2µM*	0.5%	3.2
COc1cccc(CN2CCN(S(=O)(=O)c3ccc(NC(C)=O)cc3)CC2)c1OC	-3.6%	12.2%[2.34 µM]	-10.8%	-10.7%	18.6%	1.5
CC(C)c1nc(-c2ccccc2)c(-c2ccccc2)[nH]1	-2.0%	-8.2%	4.8%	20.6%	u	2.9
Cn1ncc(C(=O)N2CCN(c3ccccc3)CC2)c1C1CCN(C(=O)OC(C)(C)C)CC1	-8.8%	-4.4%	-11.0%	-0.3%[59 µM]	x	x
CC(=O)O[C@@]1(C)C[C@@H](O)[C@]2(O)C=CO[C@@H](O[C@@H]3O[C@H](CO)[C@@H](O)[C@H](O)[C@H]3O)[C@@H]21	x	x	x	10.7%[2.33 µM]	x	x
COc1ccc(S(=O)(=O)Nc2nnc(C(C)(C)C)s2)cc1	u	-6.6%	-14.8%	1.78µM*	17.8µM*	2.4
Cc1ccc(NNC(=O)c2ccno2)cc1C	-11.1%	-4.4%	-10.1%	6.31µM*	-17.0%	1.2
O=C(CC(C(=O)O)c1ccc(F)cc1)c1ccc(Cl)cc1 (centres undefined)	x	x	x	9.3%	7.8%	4.0
CCN(CC)S(=O)(=O)c1ccc(NC(=O)c2c(C)oc3ncnc(N4CCOCC4)c23)cc1	3.0%	3.1%	3.3%	-0.6%[59 µM]	x	x
COc1ccccc1C(=O)CN1C(=O)NC2(CCc3ccccc32)C1=O (centres undefined)	x	x	x	50.1µM*	x	x
CCn1c2ccccc2c2cc(NC(=O)c3cc(OC)cc(OC)c3)ccc21	u	u	3.7%	15.4%	29.5%	-2.8
C=CCOc1cccc(C2C(C(=O)c3ccc(C)o3)=C(O)C(=O)N2CCN(C)C)c1 (centres undefined)	-6.2%	3.1%	-0.5%	44.7µM*	5.8%	-0.3
O=C1C2C(C(=O)N1/N=C/c1cc([N+](=O)[O-])ccc1O)C1C=CC2C12CC2 (centres undefined)	-8.5%	1.3%	-5.0%	5.1%	1.0%	6.2
CCCCS(=O)(=O)/C=C\C=C/S(=O)(=O)CCCC	u	-5.0%	u	u	11.2µM*	0.2
CCN(CC(=O)Nc1ccc(NC(C)=O)cc1)Cc1c(O)ccc2cc(Br)ccc12	x	x	x	1.78µM*	-16.9%	-0.9
COc1ccc(-c2nn(-c3ccccc3)cc2C(=O)Nc2nccs2)cc1	1.5%	u	28.2µM*	-31.8%	21.9%	-4.7
COc1ccc(CCNC(=O)CCc2c(C)c3ccc(O)c(C)c3oc2=O)cc1	-15.7%	-20.8%	-4.2%	25.4%[59 µM]	x	x
COc1ccc(NCc2cccn2-c2nnc(N3CCC(C)CC3)s2)c(OC)c1	u	u	-0.1%	5.62µM*	x	x
Cc1ccc(C)c(N2CCN(C(=O)c3ccc4c(c3)N(Cc3ccc(F)cc3)C(=O)c3ccccc3S4=O)CC2)c1 (centres undefined)	-17.5%	-19.6%	-6.1%	-10.7%[59 µM]	x	x
SMILES	Tau ThT inhib	Tau fluor counter	Tau fibril FP	G9a inh	Sfp PPTase inh	FBPA coupling cs
COC(=O)c1cc(S(=O)(=O)N2CCCCC2)c[nH]1	x	x	x	19.7%[59 µM]	16.9%	1.0
C=CCSc1nnc(NC(=O)c2cccc(S(=O)(=O)N(C)c3ccccc3)c2)s1	0.4%	-18.7%	u	-41.0%[59 µM]	13.6%	13.4
O=C(Cc1ccccc1)Nn1c(O)c(/C=C2\C=Nc3ccccc32)sc1=S	2.51µM*	7.94µM*[quencher]	u	-5.4%	16.6%	0.4
O=C(NNC(=O)c1cc(-c2ccncc2)nc2ccccc12)c1cccc(Cl)c1	x	x	x	-6.6%	x	x
COc1ccc(C(=O)NCc2ccc3[nH]c(C)cc3c2)cc1OC	13.7%	7.7%	0.1%	35.5µM*	-24.8%	-12.6
Cc1cc(C(=O)O)ccc1-n1c(C)cc(C=C2C(=O)c3ccccc3C2=O)c1C	14.1µM*	-18.4%	-7.7%	28.2µM*	-20.5%	-24.5
NCCCCCCCCCCNCCCN	x	x	x	x	30.0%	-0.4
CCCCN(CCCNC(=O)c1cc(Nc2ccc(OC)c(OC)c2)nc2ccccc12)c1ccccc1	-16.0%	7.08µM*[quencher]	11.6%	-7.4%[59 µM]	x	x
CCSc1oc(-c2ccco2)nc1S(=O)(=O)c1ccc(F)cc1	u	-21.3%	-8.6%	3.98µM*	-25.8%	-3.5
CCOc1ccccc1NC(=S)Nc1ccccc1F	-12.6%	-8.8%	-2.5%	12.6%[59 µM]	u	-2.3
CCOc1ccc(CCNC(=O)c2c(C)oc3ncn(CC(C)C)c(=O)c23)cc1OCC	-6.3%	-10.5%	-4.5%	-22.0%[59 µM]	x	x
Cc1cc(C)c(OCCN2CCOCC2)c(Cl)c1	x	x	x	31.6µM*	-11.8%	0.0
COc1ccc(C2C3C=CCC(c4cccc(/C=C/c5ccccc5)c4)C3C(=O)N2Cc2ccccc2)cc1Cl (centres undefined)	x	x	x	x	-5.7%	3.6
CCCn1c2ccccc2c2cnn(CC(=O)NCC3CCN(Cc4ccc(F)cc4)CC3)c(=O)c21	-6.3%	-8.7%	2.4%	-6.6%[59 µM]	x	x
Oc1nc(Nc2ccc(Cl)cc2Cl)sc1/C=C1\C=Nc2ccccc21	8.91µM*	u	8.8%	4.47µM*	u	-1.1
O=S(=O)(Nc1cc(O)cc2cccnc12)c1ccc(Br)s1	x	x	x	x	u	-67.7*
CCOC(=O)C1(Cc2cccc(OC)c2)CCN(Cc2ccc(C)s2)CC1	-7.9%	-2.0%	-7.0%	0.1%	20.8%	-1.6
Cc1cc(C)c(C)c(C(=O)CSc2nnc(C)c(=O)[nH]2)c1C	-10.6%	-8.1%	3.8%	50.1µM*	u	14.8
CN(C)Cc1c(O)ccc2ccccc12	u	-27.3%	-2.9%	7.94µM*	6.0%	-9.9
Cc1ccc(CNC(=O)CNC(=O)[C@@H]2Cc3ccccc3CN2C(=O)OC(C)(C)C)cc1	x	x	x	-8.8%	11.1%	2.9
